Assay results: PubChem BioAssay (NCI)
Compounds without any hit were thinned out: in the full panel of roughly 79,000, 15% have a hit. Active and inactive are the calls of the source. Cut-off read from the data, not from the text of the source: active = growth inhibition above about 70%; inactive = the rest.

What was measured:
[1] = NCI Yeast Anticancer Drug Screen. Data for the wt2 strain (AID 169);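 note: 0% = growth of vehicle-treated yeast cultures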; conditions: S. cerevisiae wt2 strain growth inhibition, active compounds read high
Summary of the method: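 Steps: yeast strain treated with compound; growth recorded; inhibition calculated relative to cultures given vehicle alone.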

[2] = NCI Yeast Anticancer Drug Screen. Data for the mlh1 strain (AID 171);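 note: 0% = growth of vehicle-treated control cultures of the same strain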; conditions: S. cerevisiae mlh1 strain growth inhibition, active compounds read high
Summary of the method: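 Yeast screen: mutant strain plus compound, growth scored against vehicle control wells.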

[3] = NCI Yeast Anticancer Drug Screen. Data for the sgs1 strain (AID 173);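 note: 0% = growth of vehicle-only control cultures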; conditions: S. cerevisiae sgs1 mutant, active compounds read high
Summary of the method: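 Inhibition of yeast growth served as the measure. The mutant strain was treated with each compound, and growth was normalised to cultures receiving vehicle alone.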

[4] = NCI Yeast Anticancer Drug Screen. Data for the mlh1 rad18 strain (AID 175); conditions: S. cerevisiae mlh1 rad18 strain growth inhibition, active compounds read high
Summary of the method: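 Compound-treated yeast growth, normalised to vehicle controls. Strain bears defined DNA repair mutations.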

[5] = NCI Yeast Anticancer Drug Screen. Data for the rad18 strain (AID 177); conditions: S. cerevisiae rad18 mutant growth inhibition, active compounds read high
Summary of the method: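 Inhibition values reflect reduced yeast growth compared with vehicle-treated controls, using a strain engineered with a DNA damage repair defect.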

[6] = NCI Yeast Anticancer Drug Screen. Data for the rad52 strain (AID 147);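 note: 0% = growth of vehicle-treated control cultures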; conditions: S. cerevisiae rad52 mutant growth inhibition, active compounds read high
Summary of the method: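 Genetically altered yeast (DNA damage repair defect) treated with compound; inhibition calculated relative to vehicle.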

[7] = NCI Yeast Anticancer Drug Screen. Data for the wt1 strain (AID 149);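 note: 0% = growth of vehicle-treated wt1 cultures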; conditions: S. cerevisiae wt1 strain (SPY 50644) growth inhibition, active compounds read high
Summary of the method: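 wt1 strain grown with compound or vehicle; inhibition taken from the growth difference.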

[8] = NCI Yeast Anticancer Drug Screen. Data for the rad50EPP+ strain (AID 151);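 note: 0% = growth of vehicle-treated control cultures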; conditions: S. cerevisiae rad50 mutant strain, active compounds read high
Summary of the method: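 Strain rad50EPP+; compound exposure; % growth inhibition vs vehicle.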

[9] = NCI Yeast Anticancer Drug Screen. Data for the mgt1 strain (AID 153); conditions: S. cerevisiae mgt1 mutant growth inhibition, active compounds read high
Summary of the method: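 Read-out: yeast growth inhibition vs vehicle control. Strain mgt1, drawn from a panel altered in DNA damage repair or cell cycle control.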

[10] = NCI Yeast Anticancer Drug Screen. Data for the rad50 strain (AID 155);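 note: 0% = growth of vehicle-only cultures of the same strain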; conditions: S. cerevisiae rad50 strain growth inhibition, active compounds read high
Summary of the method: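 DNA repair mutant yeast, compound exposure, growth read-out; inhibition is taken relative to vehicle.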

[11] = NCI Yeast Anticancer Drug Screen. Data for the mec2-1 strain (AID 157); conditions: S. cerevisiae mec2-1 strain, active compounds read high
Summary of the method: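 Cells of the genetically defined mec2-1 yeast strain are incubated with test compound. Inhibition of growth is calculated against vehicle-treated controls.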

[12] = NCI Yeast Anticancer Drug Screen. Data for the rad14 strain (AID 159);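 note: 0% = growth of vehicle-treated control cultures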; conditions: S. cerevisiae rad14 strain growth inhibition, active compounds read high
Summary of the method: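 DNA repair-defective yeast, compound-exposed; % growth inhibition derived by comparison with vehicle-treated controls.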

[13] = NCI Yeast Anticancer Drug Screen. Data for the sgs1 mgt1 strain (AID 161);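 note: 0% = growth of cultures given vehicle only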; conditions: S. cerevisiae sgs1 mgt1 strain, active compounds read high
Summary of the method: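 Mutant yeast exposed to compound; growth scored against vehicle-only wells.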

[14] = NCI Yeast Anticancer Drug Screen. Data for the CLN2oe strain (AID 163);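 note: 0% = growth of vehicle-only control cultures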; conditions: S. cerevisiae CLN2oe strain, active compounds read high
Summary of the method: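 Strain altered in cell-cycle control, incubated with compound; growth compared to solvent-treated controls.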

[15] = NCI Yeast Anticancer Drug Screen. Data for the cln2 rad14 strain (AID 165);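 note: 0% = growth equal to vehicle treated cultures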; conditions: S. cerevisiae cln2 rad14 strain, active compounds read high
Summary of the method: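 The screen exposed genetically defined yeast (cln2 rad14) to test compounds and scored growth inhibition relative to vehicle-treated controls.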

[16] = NCI Yeast Anticancer Drug Screen. Data for the bub3 strain (AID 167); conditions: S. cerevisiae bub3 mutant strain, active compounds read high
Summary of the method: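 In this screen, a yeast mutant lacking normal mitotic checkpoint function is challenged with compound. Relative growth versus vehicle gives the inhibition value.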

[17] = at 5.0 µM (retest, dose inferred, filed as 0.5)
[18] = at 50.0 µM (retest, dose inferred, filed as 5.0)

Measured: growth inhibition

CCC(/C=C/c1ccccc1)=N\Nc1ccc(Cl)c(Cl)c1
active: [1]; at 100.0 µM 95% | [2]; at 100.0 µM 94% | [3]; at 100.0 µM 95% | [4]; [18] 93% | [4]; at 50.0 µM 91.3% | [5]; at 100.0 µM 95%
inactive: [1]; at 1.2 µM -2% | [1]; at 3.7 µM -5% | [1]; at 11.0 µM 7% | [1]; at 33.0 µM 22% | [2]; at 1.2 µM -4% | [2]; at 3.7 µM -2% | [2]; at 11.0 µM 0% | [2]; at 33.0 µM 39% | [3]; at 1.2 µM -3% | [3]; at 3.7 µM -17% | [3]; at 11.0 µM 17% | [3]; at 33.0 µM 67% | [4]; [17] 9% | [5]; at 1.2 µM 6% | [5]; at 3.7 µM 16% | [5]; at 11.0 µM 8% | [5]; at 33.0 µM 43%

CCCCCCCCNCCCCCCCC
inactive: [6]; at 1.2 µM 4% | [6]; at 3.7 µM 18% | [7]; at 1.2 µM 0% | [7]; at 3.7 µM 2% | [7]; at 11.0 µM 29% | [8]; at 1.2 µM 1% | [8]; at 3.7 µM -1% | [8]; at 11.0 µM 24% | [9]; at 1.2 µM 12% | [9]; at 3.7 µM 29% | [10]; at 1.2 µM 6% | [10]; at 3.7 µM 3% | [10]; [17] 67% | [11]; at 1.2 µM 2% | [11]; at 3.7 µM 13% | [11]; [17] 9% | [12]; at 1.2 µM 50% | [14]; at 1.2 µM 13% | [14]; at 3.7 µM 21% | [14]; at 11.0 µM 60% | [15]; [17] 65% | [16]; at 1.2 µM 33% | [16]; at 3.7 µM 49% | [1]; at 1.2 µM 0% | [1]; at 3.7 µM 17% | [2]; at 1.2 µM 6% | [2]; at 3.7 µM 20% | [3]; at 1.2 µM 11% | [3]; at 3.7 µM 30% | [5]; at 1.2 µM 14% | [5]; at 3.7 µM 38%
active: [6]; at 11.0 µM 76% | [6]; at 33.0 µM 99% | [6]; at 100.0 µM 99% | [7]; at 33.0 µM 96% | [7]; at 100.0 µM 99% | [8]; at 33.0 µM 92% | [8]; at 100.0 µM 99% | [9]; at 11.0 µM 97% | [9]; at 33.0 µM 100% | [9]; at 100.0 µM 100% | [10]; at 11.0 µM 96% | [10]; at 33.0 µM 98% | [10]; [18] 99% | [10]; at 50.0 µM 99.5% | [10]; at 100.0 µM 98% | [11]; at 11.0 µM 77% | [11]; at 33.0 µM 98% | [11]; [18] 100% | [11]; at 50.0 µM 99.7% | [11]; at 100.0 µM 98% | [12]; at 3.7 µM 82% | [12]; at 11.0 µM 97% | [12]; at 33.0 µM 98% | [12]; at 100.0 µM 98% | [13]; [17] 82% | [13]; [18] 100% | [13]; at 50.0 µM 99.5% | [14]; at 33.0 µM 97% | [14]; at 100.0 µM 97% | [15]; [18] 100% | [15]; at 50.0 µM 99.1% | [16]; [17] 74% | [16]; at 11.0 µM 95% | [16]; at 33.0 µM 98% | [16]; [18] 99% | [16]; at 50.0 µM 99.5% | [16]; at 100.0 µM 99% | [1]; at 11.0 µM 76% | [1]; at 33.0 µM 99% | [1]; at 100.0 µM 99% | [2]; at 11.0 µM 96% | [2]; at 33.0 µM 99% | [2]; at 100.0 µM 100% | [3]; at 11.0 µM 94% | [3]; at 33.0 µM 97% | [3]; at 100.0 µM 97% | [4]; [17] 80% | [4]; [18] 99% | [4]; at 50.0 µM 99.3% | [5]; at 11.0 µM 91% | [5]; at 33.0 µM 99% | [5]; at 100.0 µM 95%
